# Data: PubChem BioAssay (NCATS)
# Records with an inconclusive call do not appear. Entries that show only a call come without a potency. Activity calls are given as the source filed them. The call rests on the fitted dose curve; in most records, active means well fitted curve in the direction sought with a large enough effect; inconclusive means small, poorly fitted or top-dose-only effect, or another doubt; inactive means no such curve, though single readings can be large; an effect the other way counts as inactive or inconclusive.
# How the values were obtained:
# [1] = target: Aldehyde dehydrogenase, mitochondrial (Homo sapiens) (UniProt P05091); assay: qHTS for Inhibitors of the Aldehyde Dehydrogenase Family (ALDH2) Primary screen (AID 2061308); conditions: ALDH2 enzyme inhibition qHTS, 1536-well; series mostly up to 56 µM; further: nearly all actives have a fitted effect of over 55% in size
# [2] = target: Retinaldehyde dehydrogenase 3 (Homo sapiens) (UniProt P47895); assay: qHTS for Inhibitors of the Aldehyde Dehydrogenase Family (ALDH1A3) Primary screen (AID 2061315); conditions: ALDH inhibition qHTS; series mostly up to 56 µM
SMILES,Potency [1],Potency [2]
NC(=O)C1CCN(c2nc(-c3ccccc3Cl)cs2)CC1,inactive,inactive
C/C=C(\C)C(=O)OC1C(C)C2(O)C(C=C(CO)CC3(O)C(=O)C(C)=CC32)C2C(C)(C)C12OC(=O)C(C)C (centres undefined),inactive,inactive
Cc1ccc(OCCn2c(CCNC(=O)c3cccc4[nH]ccc34)nc3ccccc32)cc1,inactive,inactive
O=C(Nc1ccc2ccccc2c1)Nc1nnc(-c2ccccc2F)s1,inactive,inactive
CC(=O)Oc1ccc(C2(c3ccc(OC(C)=O)cc3)Oc3ccccc3NC2=O)cc1,inactive,inactive
COCCN(CCOC)c1nc(C)nc2c1nc(-c1ccccc1)n2CCCN1CCCCC1C (centres undefined),inactive,inactive
COc1cccc(CNc2ccc(S(=O)(=O)Nc3cccnc3)cc2)c1O,inactive,inactive
Cc1cc(C)nc(NC(=S)N2CCN(c3ccc(NS(C)(=O)=O)nn3)CC2)c1,inactive,inactive
Cc1ccc(-c2cc(C(=O)Nc3ccn[nH]3)c3ccccc3n2)cc1C,inactive,inactive
COc1ccc(N2Cc3cccc(C(=O)O)c3C2=O)cc1OC,inactive,inactive
Cc1c(P(=S)(c2ccccc2)c2ccccc2)[n+]2ccccc2n1CCCCCc1ccccc1,inactive,inactive
Cc1ccc(S(=O)(=O)Nc2ccccc2C(=O)Nc2nc(-c3ccccc3)cs2)cc1,inactive,inactive
Oc1cc(-c2ccncc2)cc2cccnc12,inactive,inactive
COc1cc(F)c(S(=O)(=O)N2CCN(S(=O)(=O)c3ccc(NC(C)=O)cc3)CC2)c(F)c1,inactive,inactive
Cc1cc(C)c(-c2nnc(NC(=O)Nc3ccc4ccccc4c3)s2)c(C)c1,inactive,inactive
CN(C)CCCNC(=O)c1ccc(-c2cnc3c(O)ccc(C(=O)O)c3c2)cc1,inactive,inactive
Cc1ccc(NS(=O)(=O)c2ccc(Cl)cc2)cc1C,inactive,inactive
Cc1ccc(S(=O)(=O)Nc2cnccc2C(=O)Nc2ccncc2)cc1,inactive,inactive
O=C(/C=C/c1ccc(OC(F)(F)F)cc1)Nc1cccc([S+](=O)([O-])Nc2ccccc2F)c1,inactive,inactive
CN(Cc1cccs1)c1ncnc2ccc(-c3ccc4c(c3)OCO4)cc12,inactive,inactive
Cc1noc(C)c1-c1ccc2ncnc(NCc3ccc(C(F)(F)F)o3)c2c1,inactive,inactive
Cc1cc(C)nc(NC(=S)N2CCN(c3nccc(C(F)(F)F)n3)CC2)c1,inactive,inactive

SMILES,Potency [1],Potency [2]
O=c1c2[nH]c3ccsc3c2cnn1Cc1ccccc1F,inactive,inactive
Cc1ccc(S(=O)(=O)Nc2cnccc2C(=O)Nc2nc(-c3ccc(-c4ccccc4)cc3)cs2)cc1,inactive,inactive
Cc1ccc(Cn2ncc3c4sc(C)cc4n(C)c3c2=O)cc1,inactive,inactive
Cc1cc2c(s1)c1cnn(Cc3cc(F)c(F)cc3F)c(=O)c1n2C,inactive,inactive
COc1cc(O)c(C(CC(=O)N2CCC(C)CC2)c2ccc(C)cc2)c(OC)c1 (centres undefined),inactive,inactive
Cc1ccnc(NC(=S)Nc2cccc(C(F)(F)F)c2)c1,inactive,inactive
COc1ccc(O[C@@H]2O[C@H](CO)[C@H](O)[C@H](O)[C@H]2O)cc1,inactive,inactive
O=S(=O)(NC1CCN(S(=O)(=O)c2c(F)cccc2F)C1)c1ccc2c(c1)OCCO2 (centres undefined),inactive,inactive
c1c[nH]c(CNc2ncnc3ccc(-c4ccc5c(c4)OCO5)cc23)n1,inactive,inactive
Cc1ccc(-c2c(C(=O)CF)n(CCCO)c3ncnc(N)c23)cc1,inactive,inactive
N#Cc1nc(Nc2cc(F)cc(F)c2)nc(NC2CCCC2)n1,inactive,inactive
Nc1ccc(NC(=O)Nc2nnc(-c3ccncc3)s2)cc1C(F)(F)F,inactive,inactive
Cc1cccc(CNc2ccnc(-c3cc(C(F)(F)F)cc(C(F)(F)F)c3)n2)c1,inactive,inactive
O=c1c2[nH]c3cc(Br)sc3c2cnn1Cc1ccccc1F,inactive,inactive
CC(C)(C)CNc1ncnc2ccc(-c3ccc(C(=O)O)o3)cc12,inactive,inactive
C=C(C)C(=O)O[C@H]1/C(C=O)=C\CC/C(CO)=C/[C@H]2OC(=O)C(=C)[C@@H]2[C@@H]1OC,inactive,inactive
O=C(Cn1nc(-c2ccc(OC(F)(F)F)cc2)ccc1=O)NCCc1ccccc1,inactive,inactive
O=S(=O)(Nc1ccccc1F)c1ccc(O)c2ncccc12,inactive,inactive
Cc1cc(C)n2ncc(C(=O)Nc3ccc4c(c3)CCC4)c2n1,inactive,inactive
Cc1ccccc1C(=O)N1CCc2cc(-n3cc(NC(=O)Cc4ccccc4)cn3)ccc21,inactive,inactive
CCOc1ccc(C(=O)Oc2ccc(-c3nc4ccccc4[nH]3)cc2)cc1,inactive,inactive
CCCCNc1nc(C)nc2c1nc(-c1ccccc1)n2CCN1CCCCC1,inactive,inactive

SMILES,Potency [1],Potency [2]
COc1ccc(-c2nnc3n2N=C(c2ccc(OC)c(OC)c2)CS3)c(OC)c1,inactive,inactive
COC(=O)c1ccc(NC(=O)c2nc3ccccc3n(C)c2=O)cc1,inactive,inactive
Cc1ccc(S(=O)(=O)Nc2ccccc2C(=O)Nc2ccc(-c3ccccc3)nn2)cc1,inactive,inactive
CC(=O)N[C@H](C(=O)N[C@@H](C)C(=O)N[C@H](C#N)CC(=O)O)C(C)C,inactive,inactive
Cc1ccc(NS(=O)(=O)c2ccc3c(c2)CCCC(=O)N3)cc1C,inactive,inactive
CC(=O)NC(c1cc(Cl)c2cccnc2c1O)C(C)C (centres undefined),inactive,inactive
Cc1cc2c(s1)c1cnn(Cc3cc(OC(F)(F)F)ccc3F)c(=O)c1n2C,inactive,inactive
CN(Cc1ccco1)c1ncnc2ccc(-c3ccc4c(ccn4C)c3)cc12,inactive,inactive
O=C(Nc1ccc(S(=O)(=O)Nc2nccs2)cc1)c1cccc2ccccc12,inactive,inactive
Cc1ccc(OCCn2c(CCNC(=O)c3cccc(F)c3)nc3ccccc32)cc1,inactive,inactive
COC(=O)c1ccc(Cn2ncc3c4sc(C)cc4n(C)c3c2=O)cc1,inactive,inactive
Cc1cc(C)nc(NC(=S)N2CCN(c3ccc(C(F)(F)F)cc3C(F)(F)F)CC2)c1,inactive,inactive
O=C(Nc1ccc2ccccc2c1)Nc1nnc(-c2ccc(F)cc2)s1,inactive,inactive
COc1cccc(C2c3c(ncn(-c4ccccc4Cl)c3=N)Oc3ccc4ccccc4c32)c1 (centres undefined),inactive,inactive
Cc1ccc(S(=O)(=O)N2CCN(c3nc(C#N)nc4ccccc34)CC2)cc1,inactive,inactive
O=C(Nc1ccc(-c2ccccc2)nc1)c1cccs1,inactive,inactive
CC1(C)CC(C(=O)Nc2ccc([S+](=O)([O-])Nc3nccs3)cc2)C1,inactive,inactive
O=C(O)CCCCCNC(=O)CSc1nnc(-c2ccc([S+](=O)([O-])N3CCCC3)cc2)n1-c1ccccc1,inactive,inactive
Cc1ccc(S(=O)(=O)Nc2cnccc2C(=O)Nc2ccc(-c3nn[nH]n3)cc2)cc1,inactive,inactive
Cc1ccc(S(=O)(=O)Nc2cncc(C(=O)Nc3nc(-c4ccccc4)cs3)c2)cc1,inactive,inactive
O=[N+]([O-])c1cccc(S(=O)(=O)N2CCN(S(=O)(=O)c3ccc4c(c3)OCCO4)CC2)c1,inactive,inactive
COc1cccc(C2c3c(ncn(-c4ccc(F)cc4)c3=N)Oc3ccc4ccccc4c32)c1 (centres undefined),inactive,inactive

SMILES,Potency [1],Potency [2]
N/C(=N\c1nnc(-c2ccncc2)s1)Nc1ccc(Cl)c(Cl)c1,inactive,inactive
c1nc(N2CCC(N3CCCC3)CC2)c2cc(-c3ccc4c(c3)OCO4)ccc2n1,inactive,inactive
O=C(CCc1ccccc1)Nc1ccc(S(=O)(=O)Nc2nccs2)cc1,inactive,inactive
CSc1ccc(CNc2ncnc3ccc(-c4c(C)noc4C)cc23)cc1,inactive,inactive
COc1cccc(NCc2ccc(O)c3ncccc23)n1,inactive,inactive
Cc1cccc(CNc2ncnc3ccc(-c4ccoc4)cc23)c1,inactive,inactive
O=S(=O)(c1ccc2c(c1)OCCO2)N1CCN(S(=O)(=O)c2ccc3c(c2)OCCO3)CC1,inactive,inactive
CC1=C(C(=O)Nc2nc3ccccc3s2)C(c2nn(C)cc2Cl)N=C(Nc2nc3ccccc3o2)N1 (centres undefined),inactive,inactive
Fc1ccc(-c2nc(CCCCSc3nnc(-c4cccc5ccccc45)o3)no2)cc1,inactive,inactive
COc1cccc(Cn2ncc3c4sc(C)cc4n(C)c3c2=O)c1,inactive,inactive
Cc1ccc(-c2cc(C(=O)Nc3cccc4ccccc34)c3ccccc3n2)cc1C,inactive,inactive
O=C(NC1CCCc2c1cnn2-c1ccc(F)cc1F)c1ccccc1 (centres undefined),inactive,inactive
COc1cccc(C2=Nn3c(nnc3-c3cc(OC)cc(OC)c3)SC2)c1,inactive,inactive
NC(=O)C1CCN(c2nc(-c3cccc(Cl)c3)cs2)CC1,inactive,inactive
CC1=C(C(=O)n2ccc3ccccc32)C(c2ccccc2Br)N=C(Nc2nc3ccccc3o2)N1 (centres undefined),inactive,inactive
CC(C)Oc1cccc(-c2ccnc(N3CCC(C(N)=O)CC3)n2)c1,inactive,inactive
NC(=O)C1CCN(c2nc(-c3ccc4c(c3)OCCCO4)cs2)CC1,inactive,inactive
COc1ccc2c(c1)Oc1nc(-c3ccc(C)s3)nc(SCC(=O)Nc3cccc(C(=O)O)c3)c1C2,inactive,inactive
O=C(OCC#CCSc1nnc(-c2ccccc2F)o1)c1ccc(F)cc1,inactive,inactive
NCCCCC(=O)Nc1ccc(Cl)cc1C(=O)c1ccc[nH]1,inactive,inactive
COc1cccc(-c2nc3cc(NC(=O)c4ccc(C)c([N+](=O)[O-])c4)ccc3o2)c1,inactive,inactive
